SMILES strings stand for the structures. Inconclusive results are not listed. Activity calls are given as the source filed them. Rule for the calls, unless noted: active = hit-call score of the fitted dose curve at least 0.9, where 1 is the maximum; inactive = score below 0.9.

Read-out in test [1]: Pyruvate Dehydrogenase Kinase 4 (PDK4), PDK4 (gene 5166)
In words: LTEA_HepaRG_PDK4: Life Technologies and Expression Analysis (LTEA) Assay for Pyruvate Dehydrogenase Kinase 4 (PDK4) using HepaRG (AID 2283525). Conditions: mRNA level, 48 h; actives raise or lower the signal. Put shortly: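 Readout is qRT-PCR of PDK4 transcript, normalized to three housekeeping genes, with bidirectional fitting against 0.5% DMSO vehicle. Differentiated HepaRG cells were treated 48 h in serum-free induction medium, duplicate wells, eight-point half-log series topping at 100 uM.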

Read-out in test [2]: NAD(P)H dehydrogenase [quinone] 1 (NQO1), NQO1 (gene 1728)
Kind of test: LTEA_HepaRG_NQO1: Life Technologies and Expression Analysis (LTEA) Assay for NAD(P)H dehydrogenase [quinone] 1 (NQO1) using HepaRG (AID 2283526). Conditions: mRNA level, 48 h; actives raise or lower the signal. The procedure, abridged:
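In this assay, gene expression is read by qRT-PCR after 48 h exposure of HepaRG cells to eight concentrations (max 100 uM, half-log) in 0.5% DMSO. Each chemical runs in duplicate, and activity is scored relative to vehicle.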

Read-out in test [3]: Nuclear factor erythroid 2-related factor 2 (Homo sapiens) (UniProt Q16236)
In words: LTEA_HepaRG_NFE2L2: Life Technologies and Expression Analysis (LTEA) Assay for Nuclear factor erythroid 2-related factor 2 (NFE2L2) Transcription Factor using HepaRG (AID 2283527). Conditions: mRNA level, 48 h; actives raise or lower the signal. The procedure, abridged: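 NFE2L2 transcript level was read by qRT-PCR (housekeeping ACTB/GAPDH/POLR2A normalisation) after 48 h chemical treatment of HepaRG in serum-free induction medium. Duplicate 8-point half-log curves, top 100 uM, 0.5% DMSO vehicle; up- or down-regulation fitted against vehicle.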

Read-out in test [4]: succinate dehydrogenase complex iron sulfur subunit B (SDHB), SDHB (gene 6390)
Kind of test: LTEA_HepaRG_SDHB: Life Technologies and Expression Analysis (LTEA) Assay for succinate dehydrogenase complex iron sulfur subunit B (SDHB) using HepaRG (AID 2283528). As to conditions: mRNA level, 48 h; actives raise or lower the signal. Put shortly:
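HepaRG cells (~100,000/well, plated 48 h) exposed in duplicate for 48 h in serum-free induction medium to 8-point half-log series from 100 uM in 0.5% DMSO; mRNA by qRT-PCR normalised to ACTB, GAPDH, POLR2A; bidirectional fit versus DMSO.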

Read-out in test [5]: Signal transducer and activator of transcription 3 (Homo sapiens) (UniProt P40763)
In words: LTEA_HepaRG_STAT3: Life Technologies and Expression Analysis (LTEA) Assay for Signal transducer and activator of transcription (STAT3) using HepaRG (AID 2283529). As to conditions: mRNA level, 48 h; actives raise or lower the signal. The procedure, abridged: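 STAT3 transcript quantified by qRT-PCR against three housekeeping genes (ACTB, GAPDH, POLR2A), fitted both directions relative to DMSO. HepaRG cultures exposed 48 h to eight half-log concentrations, top 100 uM, 0.5% DMSO, serum-free induction medium.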

Read-out in test [6]: solute carrier (SLCO1B1), SLCO1B1 (gene 10599)
In words: LTEA_HepaRG_SLCO1B1: Life Technologies and Expression Analysis (LTEA) Assay for solute carrier (SLCO1B1) using HepaRG (AID 2283530). As to conditions: mRNA level, 48 h; actives raise or lower the signal. Put shortly: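 Differentiated human HepaRG cells, plated 48 h, switched to serum-free induction medium and exposed in duplicate for 48 h to 8 half-log concentrations (top 100 uM) in 0.5% DMSO. SLCO1B1 mRNA by TaqMan qRT-PCR, normalized to ACTB/GAPDH/POLR2A.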

Read-out in test [7]: sulfotransferase 2A1 (SULT2A1), SULT2A1 (gene 6822)
In words: LTEA_HepaRG_SULT2A1: Life Technologies and Expression Analysis (LTEA) Assay for sulfotransferase 2A1 (SULT2A1) using HepaRG (AID 2283531). Conditions: mRNA level, 48 h; actives raise or lower the signal. The procedure, abridged: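 Differentiated human HepaRG cells in serum-free induction medium were exposed for 48 h to eight half-log concentrations (top 100 uM, 0.5% DMSO). SULT2A1 mRNA was measured by qRT-PCR, normalized to ACTB, GAPDH and POLR2A, and fitted bidirectionally against DMSO.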

Read-out in test [8]: Transforming Growth Factor (TGFA), TGFA (gene 7039)
In words: LTEA_HepaRG_TGFA: Life Technologies and Expression Analysis (LTEA) Assay for Transforming Growth Factor (TGFA) using HepaRG (AID 2283532). Conditions: mRNA level, 48 h; actives raise or lower the signal. The procedure, abridged: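 TGFA transcript quantified by qRT-PCR (Fluidigm arrays) against three housekeeping genes, after 48 hours chemical treatment of HepaRG cells. Top concentration 100 uM with half-log dilutions, 8 points, duplicates, 0.5% DMSO.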

Read-out in test [9]: Transforming Growth Factor (TGFB1), TGFB1 (gene 7040)
In words: LTEA_HepaRG_TGFB1: Life Technologies and Expression Analysis (LTEA) Assay for Transforming Growth Factor (TGFB1) Transporter using HepaRG (AID 2283533). Conditions: mRNA level, 48 h; actives raise or lower the signal. Put shortly: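 Differentiated human HepaRG cells in serum-free induction medium were exposed in duplicate for 48 h to eight concentrations (top 100 uM, half-log steps, 0.5% DMSO). TGFB1 mRNA was quantified by qRT-PCR, normalized to ACTB, GAPDH, POLR2A, and fitted bidirectionally against DMSO.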

Read-out in the next test: TIMP1, TIMP1 (gene 7076)
In words: LTEA_HepaRG_TIMP1: Life Technologies and Expression Analysis (LTEA) Assay for TIMP1 using HepaRG (AID 2283534). As to conditions: mRNA level, 48 h; actives raise or lower the signal. The procedure, abridged:
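Differentiated human HepaRG cells in serum-free induction medium were exposed 48 h to chemicals (8 half-log concentrations, top 100 uM, 0.5% DMSO). TIMP1 mRNA was quantified by TaqMan qRT-PCR, normalized to ACTB/GAPDH/POLR2A; bidirectional fit versus DMSO.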

Read-out in test [10]: Tumor necrosis factor receptor 1 (TNFRSF1A), TNFRSF1A (gene 7132)
Kind of test: LTEA_HepaRG_TNFRSF1A: Life Technologies and Expression Analysis (LTEA) Assay for Tumor necrosis factor receptor 1 (TNFRSF1A) using HepaRG (AID 2283535). Conditions: mRNA level, 48 h; actives raise or lower the signal. The procedure, abridged: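 Differentiated human HepaRG cells were exposed in duplicate for 48 h in serum-free induction medium to eight concentrations (top 100 uM, half-log steps, 0.5% DMSO). TNFRSF1A mRNA was quantified by qRT-PCR, normalized to ACTB, GAPDH and POLR2A, then fitted bidirectionally against DMSO.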

Read-out in test [11]: Thyroid Hormone Responsive (THRSP), THRSP (gene 7069)
Kind of test: LTEA_HepaRG_THRSP: Life Technologies and Expression Analysis (LTEA) Assay for Thyroid Hormone Responsive (THRSP) using HepaRG (AID 2283536). Conditions: mRNA level, 48 h; actives raise or lower the signal. The procedure, abridged: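 THRSP transcript quantified by Fluidigm qRT-PCR against three housekeeping genes after 48 h chemical exposure of HepaRG cells in serum-free induction medium; eight-point half-log series, top 100 uM, 0.5% DMSO vehicle, duplicate wells.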

Read-out in test [12]: Cellular tumor antigen p53 (Homo sapiens) (UniProt P04637)
Kind of test: LTEA_HepaRG_TP53: Life Technologies and Expression Analysis (LTEA) Assay for Tumor Protein P53 (TP53) using HepaRG (AID 2283537). Conditions: mRNA level, 48 h; actives raise or lower the signal. Put shortly:
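Differentiated HepaRG cells in serum-free induction medium exposed 48 h in duplicate to 8 half-log concentrations, top 100 uM, 0.5% DMSO. TP53 mRNA by TaqMan qRT-PCR (Fluidigm), normalized to ACTB, GAPDH, POLR2A; fitted bidirectionally versus DMSO.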

Read-out in test [13]: UDP glucuronosyltransferase (UGT1A1), UGT1A1 (gene 54658)
In words: LTEA_HepaRG_UGT1A1: Life Technologies and Expression Analysis (LTEA) Assay for UDP glucuronosyltransferase (UGT1A1) using HepaRG (AID 2283538). Conditions: mRNA level, 48 h; actives raise or lower the signal. Put shortly: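 mRNA induction or loss of UGT1A1, by TaqMan qRT-PCR, in duplicate HepaRG wells after 48 h exposure to half-log dilutions topping at 100 uM; DMSO (0.5%) served as baseline.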

Read-out in test [14]: UDP glucuronosyltransferase (UGT1A6), UGT1A6 (gene 54578)
In words: LTEA_HepaRG_UGT1A6: Life Technologies and Expression Analysis (LTEA) Assay for UDP glucuronosyltransferase (UGT1A6) using HepaRG (AID 2283539). Conditions: mRNA level, 48 h; actives raise or lower the signal. Put shortly: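 Human HepaRG cells were dosed for 48 h in serum-free induction medium with 0.5% DMSO vehicle, eight-point half-log series from 100 uM, in duplicate. UGT1A6 mRNA was measured by qRT-PCR, normalized to ACTB, GAPDH, POLR2A, and fitted bidirectionally against DMSO.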

Read-out in test [15]: X-box binding protein 1 (XBP1), XBP1 (gene 7494)
In words: LTEA_HepaRG_XBP1: Life Technologies and Expression Analysis (LTEA) Assay for X-box binding protein 1 (XBP1) using HepaRG (AID 2283540). As to conditions: mRNA level, 48 h; actives raise or lower the signal. The procedure, abridged: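 Differentiated human HepaRG cells in serum-free induction medium were exposed in duplicate for 48 h to eight half-log concentrations up to 100 uM in 0.5% DMSO. XBP1 mRNA was quantified by qRT-PCR, normalised to ACTB, GAPDH and POLR2A, with bidirectional fitting against DMSO.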

Test [16] is described as follows: LTEA_HepaRG_LDH_cytotoxicity: Cytotoxicity Assessment in the Life Technologies and Expression Analysis (LTEA) Assay (AID 2283563; active = hit-call score of the fitted dose curve at least 0.9, where 1 is the maximum;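 for AC50: LDH activity released into spent culture medium as a marker of cell death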). The procedure, abridged:
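Differentiated human HepaRG cells, plated 48 h beforehand, were switched to serum-free induction medium and exposed for 48 h to eight half-log concentrations (top 100 uM) in 0.5% DMSO. LDH was measured in spent medium; activity was fitted relative to DMSO vehicle.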

Read-out in test [17]: solute carrier (SLC22A1), SLC22A1 (gene 6580)
Kind of test: LTEA_HepaRG_SLC22A1: Life Technologies and Expression Analysis (LTEA) Assay for solute carrier (SLC22A1) using HepaRG (AID 2283524). As to conditions: mRNA level, 48 h; actives raise or lower the signal. Put shortly:
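Transcript level of SLC22A1 quantified by qRT-PCR (normalized to three housekeeping genes) after 48 h chemical exposure of HepaRG cells, eight concentrations up to 100 µM, half-log steps, 0.5% DMSO vehicle. Gain or loss relative to DMSO fitted bidirectionally.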

Test [18] can be described thus: TOX21_p53_BLA_p2_viability: Viability Assessment in the Tox21 HCT-116 p53 Agonism Beta-lactamase Assay, Phase 2 (AID 2283591; active = hit-call score of the fitted dose curve at least 0.9, where 1 is the maximum;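 note: compound exposure lasted 16 h at 37 °C; actives lower the ATP signal meaning cytotoxicity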). The procedure, abridged:
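Cytotoxicity readout: CellTiter-Glo ATP luminescence, 30 min at room temperature, after the beta-lactamase read. Cells were HCT116 exposed 16 h at 37C to compounds pin-transferred at 217-fold dilution from DMSO stocks.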

Test [19] in a line: ATG_XTT_Cytotoxicity: Cytotoxicity Assessment in the Attagene TRANS-FACTORIAL HepG2 Assay (AID 2283584; active = hit-call score of the fitted dose curve at least 0.9, where 1 is the maximum). The procedure, abridged:
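HepG2 human liver cells, transiently transfected with multiple GAL4-UAS reporter units, were dosed and read at 24 h by XTT as cell number. Loss of signal was fitted relative to DMSO negative control baseline.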

Chain of Nuclear factor erythroid 2-related factor 2 (Homo sapiens) (Q16236 whole entry, looked up): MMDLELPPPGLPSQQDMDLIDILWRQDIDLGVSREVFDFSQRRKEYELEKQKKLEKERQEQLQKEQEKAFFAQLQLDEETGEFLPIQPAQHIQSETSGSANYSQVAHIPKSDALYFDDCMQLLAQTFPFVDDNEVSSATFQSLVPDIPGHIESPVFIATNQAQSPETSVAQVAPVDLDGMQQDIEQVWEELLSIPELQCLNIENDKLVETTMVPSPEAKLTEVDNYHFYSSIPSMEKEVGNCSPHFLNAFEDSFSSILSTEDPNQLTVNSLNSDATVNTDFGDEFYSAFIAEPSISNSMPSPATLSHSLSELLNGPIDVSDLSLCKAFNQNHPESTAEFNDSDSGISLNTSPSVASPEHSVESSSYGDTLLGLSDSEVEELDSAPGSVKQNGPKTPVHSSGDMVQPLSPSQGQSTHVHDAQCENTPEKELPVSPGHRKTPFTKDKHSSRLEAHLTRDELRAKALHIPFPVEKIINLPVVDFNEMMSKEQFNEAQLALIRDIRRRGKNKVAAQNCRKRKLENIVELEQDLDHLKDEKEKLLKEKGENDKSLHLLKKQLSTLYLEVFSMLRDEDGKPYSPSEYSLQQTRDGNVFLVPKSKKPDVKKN
Chain of Signal transducer and activator of transcription 3 (Homo sapiens) (P40763 whole entry, looked up): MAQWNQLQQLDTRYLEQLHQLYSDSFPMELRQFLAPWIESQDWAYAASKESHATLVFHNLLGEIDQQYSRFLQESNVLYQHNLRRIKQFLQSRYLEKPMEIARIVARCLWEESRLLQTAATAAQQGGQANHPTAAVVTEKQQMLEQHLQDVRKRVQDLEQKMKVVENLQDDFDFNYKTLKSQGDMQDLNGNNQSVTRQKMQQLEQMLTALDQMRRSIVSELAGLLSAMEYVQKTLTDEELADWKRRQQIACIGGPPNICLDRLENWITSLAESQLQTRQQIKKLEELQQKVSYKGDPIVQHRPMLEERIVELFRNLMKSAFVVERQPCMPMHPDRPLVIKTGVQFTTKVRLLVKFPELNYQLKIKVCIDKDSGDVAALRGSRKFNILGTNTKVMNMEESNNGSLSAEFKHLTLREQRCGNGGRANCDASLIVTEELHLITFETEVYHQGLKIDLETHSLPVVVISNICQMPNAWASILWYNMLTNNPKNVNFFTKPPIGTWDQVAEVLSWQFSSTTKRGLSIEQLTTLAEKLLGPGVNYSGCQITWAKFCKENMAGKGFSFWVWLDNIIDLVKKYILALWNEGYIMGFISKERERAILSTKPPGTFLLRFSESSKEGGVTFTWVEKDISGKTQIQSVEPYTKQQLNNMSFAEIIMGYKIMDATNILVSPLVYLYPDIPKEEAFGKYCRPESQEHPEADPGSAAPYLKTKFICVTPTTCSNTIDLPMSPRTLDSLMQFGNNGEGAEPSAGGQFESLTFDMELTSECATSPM
Chain of Cellular tumor antigen p53 (Homo sapiens) (P04637 whole entry, looked up): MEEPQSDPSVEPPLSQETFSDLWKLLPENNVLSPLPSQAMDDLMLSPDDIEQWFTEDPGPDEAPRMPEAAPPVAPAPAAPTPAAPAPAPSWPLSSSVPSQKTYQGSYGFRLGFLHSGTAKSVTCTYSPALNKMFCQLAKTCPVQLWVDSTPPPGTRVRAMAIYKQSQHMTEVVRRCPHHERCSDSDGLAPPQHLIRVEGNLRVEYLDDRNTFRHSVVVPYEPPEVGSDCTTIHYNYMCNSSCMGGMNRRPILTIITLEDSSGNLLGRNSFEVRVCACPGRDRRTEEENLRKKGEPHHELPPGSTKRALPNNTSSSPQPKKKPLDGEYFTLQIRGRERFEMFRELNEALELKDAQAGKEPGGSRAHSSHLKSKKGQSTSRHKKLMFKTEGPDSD

With `Cc1ccc(N)cc1`, the call in test [1], in test [2], in [3], in test [4], in [5] and in test [6] was inactive. Also, the outcome is “inactive” in test [7]; “inactive” in [8]; “inactive” in test [9]; “inactive” with TIMP1, TIMP1 (gene 7076); “inactive” in test [10]; “inactive” in test [11]. For the same molecule, the result in test [12], in test [13], in test [14], in [15] and in test [16] was inactive.

Take `CCOC(=O)[C@]1(c2ccccc2)Oc2ccccc2[C@@H]1N`: the AC50 – broadly, the concentration giving half of the maximal activity seen – in [1] is 71.2 µM (active); in test [6], 90.6 µM (active); in [7] it was 93.2 µM (active); in test [8] it was 70.9 µM (active); in test [10], 90.8 µM (active); in test [11] it was 3.18 µM (active). Besides, the AC50 in test [13] was 83.1 µM (active); in [14], 80 µM (active); in test [16], 77.6 µM (active). The molecule was classed as inactive in test [2], in test [3], in test [4], in [5], in test [9] and in test [15].

`COC(=O)c1ccccc1N`: the result in test [17], in [1], in test [2], in test [3], in [5] and in [6] was inactive. Further, the outcome was “inactive” in test [7]; “inactive” in test [8]; “inactive” in test [9]; “inactive” in the test with TIMP1, TIMP1 (gene 7076); “inactive” in test [10]; “inactive” in test [11]. Also, the call in test [12], in test [13], in test [14], in test [15], in [16] and in [18] was inactive.

Regarding `c1ccc(NNc2ccccc2)cc1`, the molecule was classed as inactive in test [17], in test [1], in [2], in test [3], in [5] and in [6]. Also, the outcome was “inactive” in [7]; “inactive” in [8]; “inactive” in the test with TIMP1, TIMP1 (gene 7076); “inactive” in test [10]; “inactive” in [11]; “inactive” in [12]. Also, the call in test [13], in test [14], in test [15], in test [16], in test [19] and in [18] was inactive.

Source of the values: PubChem BioAssay (EPA / NIEHS).
